Source: PubChem BioAssay
ELG1 repair inh: inhibitors of ELG1-dependent DNA repair in HEK293T cells; AID 504467; Potency, µM (doses to about 46.1 µM), for the others: at the highest dose activity change, negative = inhibition, hits mostly inhibitors; HEK293T ELG1-luciferase reporter, luminescence, 16 h; DNA damage induced by 5-fluorouridine; 330,000 compounds, 2.3% hits; also: potency is read from the fitted curve at half-maximal effect; nearly all actives have a fitted effect of over 55% in size
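Step one: seed 2,000 cells per well. Step two: pin-transfer compound or DMSO alongside 5-fluorouridine. Step three: incubate 16 hr, 37 °C, 5% CO2. Step four: add ONE-Glo, wait 30 min, read luminescence.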
IL1B secr inh: inhibitors of inflammasome signaling (IL-1 beta secretion). THP-1 LPS/ATP IL-1B secretion, AlphaLISA, 16 h; hits give low values. 360,000 compounds, 4.7% hits. activity change, % at 57.5 µM. AID 743279; in the data active = activity change below about -50%; inconclusive = mostly about -30% to -49%
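Secreted IL-1B measured by AlphaLISA bead assay after 16 h compound exposure of THP-1 cells; compounds (final up to 57.5 uM) added 1 h before LPS (250 ng/mL) and ATP (1.25 mM) stimulation; lower signal means less secretion.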
HT1080 IDH1KD tx: kills HT-1080 cells with IDH1 knockdown | HT-1080 IDH1 knockdown viability, ATP luminescence, 48 h | Potency, µM (highest dose often 46.1 µM), without a hit: at the highest dose activity, negative = toxicity, usual class: cytotoxic | 360,000 compounds, 2% hits;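 also: potency is read from the fitted curve at half-maximal effect; 0% = DMSO wells and -100% = cell-free medium wells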
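IDH1KD HT-1080 cells, 750/well, RPMI + 5% FBS; compound pinned after 2 h settling; 48 h, 37 °C; CellTiter-Glo luminescence; % activity normalised to DMSO and no-cell wells; curves fitted, classed by r2 and efficacy.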
HT1080NT lethal: kills 2HG-producing HT-1080-NT fibrosarcoma cells; HT-1080-NT fibrosarcoma viability, CellTiter-Glo ATP luminescence, 48 h; Potency, µM (series often up to 46.1 µM), for the others: at the highest dose activity, negative = less viability, actives largely listed as cytotoxic; 360,000 compounds, 1.6% hits;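 also: NT is the 2HG producing partner of a matched IDH1 knockdown line; potency is read from the fitted curve at half-maximal effect; 0% = DMSO-treated cells and -100% = media-only wells without cells; nearly all actives have a fitted effect of over 55% in size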
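Read-out is CellTiter-Glo luminescence after 10 minutes at room temperature, following 48 hours' compound treatment of HT-1080-NT cells (750 cells/well, RPMI, 5% FBS, 37 degrees C).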
TDP1 cell noCPT: qHTS for Inhibitors of human tyrosyl-DNA phosphodiesterase 1 (TDP1): qHTS in cells in absence of CPT | DT40 Tdp1-/- hTDP1 cells, no CPT, ATP luminescence, 48 h | Potency, µM (highest dose often 46.2 µM), without a hit: top-dose activity change, negative = growth inhibition, most hits filed as inhibitors | 420,000 compounds, 15% hits; also: potency is read from the fitted curve at half-maximal effect; nearly all actives have a fitted effect of over 55% in size
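Readout: luminescence from CellTiter-Glo after 30 min in the dark at RT. Cells: DT40 Tdp1-/- with stable hTDP1, 400/well. Exposure: compounds alone, ≥48 hr, 37 °C.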
TDP1 cell CPT: DT40-hTDP1 cell growth loss with CPT; 420,000 compounds, 12% hits; chicken DT40 Tdp1-/-;hTDP1 cells + 20 nM CPT, ATP luminescence, 48 h; Potency, µM (highest dose often 46.2 µM), inactives show top-dose activity change, negative = growth inhibition, hits mostly inhibitors; also: potency is read from the fitted curve at half-maximal effect; nearly all actives have a fitted effect of over 55% in size
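Cell growth measured by CellTiter-Glo luminescence after a minimum 48 h, 37 C compound exposure with 20 nM CPT in Tdp1-knockout DT40 cells stably expressing hTDP1, seeded 400/well; qHTS titration format.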
Active calls of the source: *; ? = inconclusive; . = no result given; [ ] = another dose, or the depositor's remark. Sampled rows, rich in hits. Any-hit rate of the full collection: about 19%. Unless noted, calls follow the shape of the dose curve; as a rule, active = well fitted curve in the direction sought with a large enough effect; inconclusive = small, poorly fitted or top-dose-only effect, or another doubt; inactive = no such curve, though single readings can be large; an effect the other way counts as inactive or inconclusive. Unless noted, % is scaled to controls: 0 for no effect and ±100 for the full control effect.

SMILES	ELG1 repair inh	IL1B secr inh	HT1080 IDH1KD tx	HT1080NT lethal	TDP1 cell noCPT	TDP1 cell CPT
CC(C)CN1CC(C)C(=O)NC1=S (stereo unspecified)	.	10	11%	5%	-2%	-7%
CCOc1ccc(CCN2C(=S)N([C@@H](Cc3ccc(O)cc3)CN3CCC[C@@H]3CN3C(=S)NC[C@@H]3Cc3ccccc3)C[C@@H]2Cc2ccccc2)cc1	.	-18	-6%	-6%	?	?
COC(=O)COc1cccc(NC(=O)C(c2ccccc2)c2ccccc2)c1	-6%	-7	-2%	0%	-21%	-7%
CCOc1ccc(CNC(=O)Cn2nc(C)c3nn(-c4ccc(Cl)cc4)c(C)c3c2=O)cc1OC	.	.	.	.	18µM*	?
OC1(c2cccnc2)CCN(Cc2ccc3c(c2)CN(Cc2ccc(F)c(F)c2)CCO3)CC1	.	.	.	.	12µM*	-6%[9.04 µM]
CC(C)=CC1C(CO)C1(C)C (stereo unspecified)	.	.	.	.	9%	4%
Cc1sc2nc(C(C)Sc3n[nH]c(N)n3)[nH]c(=O)c2c1C (stereo unspecified)	11%	.	.	.	.	.
CCOC(=O)c1ccc(NC(=O)COC(=O)c2cn(CC)c3nc(C)ccc3c2=O)cc1	.	.	.	.	?	-2%
COC(C(=O)Nc1ccc(S(=O)(=O)Nc2ccc(F)cc2)cc1)c1ccccc1 (stereo unspecified)	-6%	-101*	?	?	?	?
Clc1ccccc1OCCCn1ccnc1	-1%	21	-10%	-16%	-1%	-20%
CCN(CC)S(=O)(=O)c1cccc(-c2nnc(SCC(=O)c3cc(C)n(C)c3C)o2)c1	?	-25	11%	15%	21µM*	21µM*
Cc1cc(C)cc(NC(=O)c2cc(S(=O)(=O)N3CCCCCC3)cn2C)c1	.	.	.	.	-17%	-10%
CCCCCC(=O)N1C[C@@H](n2cc(C3CC3)nn2)[C@H](O)C[C@@H]1c1ccc(OC)cc1	.	22	-9%	-5%	?	?
COC(=O)CCCn1cc(CN2CC(N3CCN(Cc4cccc(C)c4)CC3)CS2(=O)=O)nn1 (stereo unspecified)	.	57	9%	19%	-18%	-3%
COc1cc(CCCN2C(=S)NC[C@@H]2Cc2ccccc2)cc(OC)c1OC	?	-27	0%	8%	16µM*	26µM*
O=C1CC(SCc2nc3ccccc3[nH]2)C(=O)N1c1cccc(Cl)c1 (stereo unspecified)	3%	11	19%	13%	13µM*	?
O=C(OCC(=O)N1CCOCC1)c1cc(S(=O)(=O)N2CCOCC2)c(Cl)cc1Cl	?	-84*	1%	0%	0%	-12%
O=C(Nc1ccccc1O)c1cccc(NC(=O)c2ccco2)c1	12µM*	57	-10%	8%	13µM*	21µM*
c1ccc(CNc2nc(NCc3ccccc3)c3sccc3n2)cc1	.	-73*	?	?	18µM*	23µM*
O=C(COC(=O)c1cc(S(=O)(=O)N2CCOCC2)c(Cl)cc1Cl)c1ccc[nH]1	-21%	-99*	-23%	-20%	20%	-7%
Brc1ccc(-c2nnc3sc(CN4CCCCC4)cn23)cc1	.	.	.	.	-25%	-9%
